# PubChem BioAssay (NCI)
# This is part of a sample that, as a whole, favours compounds with a hit. Of some 79,000 tested, about 15% had one in any assay. A number with no mark means an inactive call. Calls of active or inactive are those of the source. Rule as the data show it: active = growth inhibition above about 70%; inactive = the rest.
# Legend:
# [1] = NCI Yeast Anticancer Drug Screen. Data for the rad52 strain (AID 147);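 also: 0% = growth of vehicle-treated control cultures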; conditions: S. cerevisiae rad52 mutant growth inhibition, active compounds read high
# In short: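 Screen used a yeast mutant impaired in DNA repair. After compound exposure, growth was measured. Values reflect inhibition compared with vehicle-treated cells.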
# [2] = NCI Yeast Anticancer Drug Screen. Data for the wt1 strain (AID 149);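 also: 0% = growth of vehicle-treated wt1 cultures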; conditions: S. cerevisiae wt1 strain (SPY 50644) growth inhibition, active compounds read high
# In short: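 Compounds are added to wt1 yeast cultures. Growth is then measured. Inhibition is expressed relative to vehicle-treated controls.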
# [3] = NCI Yeast Anticancer Drug Screen. Data for the rad50EPP+ strain (AID 151);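 also: 0% = growth of vehicle-treated control cultures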; conditions: S. cerevisiae rad50 mutant strain, active compounds read high
# In short: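 Exposing the rad50EPP+ strain to each compound, growth was compared with vehicle-only cultures to give inhibition.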
# [4] = NCI Yeast Anticancer Drug Screen. Data for the mgt1 strain (AID 153); conditions: S. cerevisiae mgt1 mutant growth inhibition, active compounds read high
# In short: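 Genetically defined yeast (mgt1) treated with compound; inhibition of growth expressed against vehicle-treated controls.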
# [5] = NCI Yeast Anticancer Drug Screen. Data for the rad50 strain (AID 155);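 also: 0% = growth of vehicle-only cultures of the same strain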; conditions: S. cerevisiae rad50 strain growth inhibition, active compounds read high
# In short: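 Inhibition values express reduced yeast growth in compound-treated cultures relative to vehicle-treated controls.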
# [6] = NCI Yeast Anticancer Drug Screen. Data for the mec2-1 strain (AID 157); conditions: S. cerevisiae mec2-1 strain, active compounds read high
# In short: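 Readout is yeast growth inhibition, normalised to vehicle-treated controls, in the mec2-1 strain exposed to compound.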
# [7] = NCI Yeast Anticancer Drug Screen. Data for the rad14 strain (AID 159);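 also: 0% = growth of vehicle-treated control cultures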; conditions: S. cerevisiae rad14 strain growth inhibition, active compounds read high
# In short: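 A mutant yeast strain defective in DNA damage repair is treated with compound; inhibition of its growth is scored against untreated, vehicle-exposed cultures.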
# [8] = NCI Yeast Anticancer Drug Screen. Data for the sgs1 mgt1 strain (AID 161);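 also: 0% = growth of cultures given vehicle only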; conditions: S. cerevisiae sgs1 mgt1 strain, active compounds read high
# In short: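 Percent growth inhibition was derived by comparing compound-exposed mutant yeast with vehicle-exposed cultures. The strain carries alterations in DNA damage repair.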
# [9] = NCI Yeast Anticancer Drug Screen. Data for the CLN2oe strain (AID 163);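 also: 0% = growth of vehicle-only control cultures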; conditions: S. cerevisiae CLN2oe strain, active compounds read high
# In short: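 Values reflect how much compound exposure reduced yeast growth, referenced to vehicle-exposed cells. Assay organism is a strain with a defined genetic change affecting cell-cycle control.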
# [10] = NCI Yeast Anticancer Drug Screen. Data for the cln2 rad14 strain (AID 165);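 also: 0% = growth equal to vehicle treated cultures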; conditions: S. cerevisiae cln2 rad14 strain, active compounds read high
# In short: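 Relative to vehicle controls, growth inhibition of compound-treated cln2 rad14 yeast was recorded.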
# [11] = NCI Yeast Anticancer Drug Screen. Data for the bub3 strain (AID 167); conditions: S. cerevisiae bub3 mutant strain, active compounds read high
# In short: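 Steps: expose the mutant yeast strain to compound; grow alongside vehicle-treated cultures; measure growth; express inhibition against the vehicle cultures.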
# [12] = NCI Yeast Anticancer Drug Screen. Data for the wt2 strain (AID 169);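 also: 0% = growth of vehicle-treated yeast cultures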; conditions: S. cerevisiae wt2 strain growth inhibition, active compounds read high
# In short: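 Values express reduction in yeast growth under compound treatment, referenced to vehicle-treated cells.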
# [13] = NCI Yeast Anticancer Drug Screen. Data for the mlh1 strain (AID 171);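 also: 0% = growth of vehicle-treated control cultures of the same strain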; conditions: S. cerevisiae mlh1 strain growth inhibition, active compounds read high
# In short: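 Steps: expose the defined-mutant yeast strain to compound; expose a parallel culture to vehicle; measure growth; express compound effect as inhibition relative to the vehicle culture.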
# [14] = NCI Yeast Anticancer Drug Screen. Data for the mlh1 rad18 strain (AID 175); conditions: S. cerevisiae mlh1 rad18 strain growth inhibition, active compounds read high
# In short: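 Test agents were incubated with a yeast strain of defined genotype (DNA damage repair defect). Inhibition of growth was derived by comparison with vehicle-exposed cultures.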
# [15] = NCI Yeast Anticancer Drug Screen. Data for the rad18 strain (AID 177); conditions: S. cerevisiae rad18 mutant growth inhibition, active compounds read high
# In short: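 A genetically defined yeast mutant impaired in DNA damage repair was treated with test compounds, then its growth was measured against cultures receiving vehicle alone.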
# [16] = at 5.0 µM (retest, dose inferred, filed as 0.5)
# [17] = at 50.0 µM (retest, dose inferred, filed as 5.0)
smiles,measurement,setting,value
CSc1nnc(SC)nn1,growth inhibition,[1]; at 1.2 µM,1%
same,growth inhibition,[1]; at 3.7 µM,7%
same,growth inhibition,[1]; at 11.0 µM,0%
same,growth inhibition,[1]; at 33.0 µM,52%
same,growth inhibition,[1]; at 100.0 µM,98% (active)
same,growth inhibition,[2]; at 1.2 µM,-4%
same,growth inhibition,[2]; at 3.7 µM,-5%
same,growth inhibition,[2]; at 11.0 µM,-14%
same,growth inhibition,[2]; at 33.0 µM,22%
same,growth inhibition,[2]; at 100.0 µM,99% (active)
same,growth inhibition,[3]; at 1.2 µM,6%
same,growth inhibition,[3]; at 3.7 µM,4%
same,growth inhibition,[3]; at 11.0 µM,-2%
same,growth inhibition,[3]; at 33.0 µM,26%
same,growth inhibition,[3]; at 100.0 µM,98% (active)
same,growth inhibition,[4]; at 1.2 µM,8%
same,growth inhibition,[4]; at 3.7 µM,4%
same,growth inhibition,[4]; at 11.0 µM,13%
same,growth inhibition,[4]; at 33.0 µM,72% (active)
same,growth inhibition,[4]; at 100.0 µM,98% (active)
same,growth inhibition,[5]; at 1.2 µM,-13%
same,growth inhibition,[5]; at 3.7 µM,-3%
same,growth inhibition,[5]; [16],51%
same,growth inhibition,[5]; at 11.0 µM,-2%
same,growth inhibition,[5]; at 33.0 µM,45%
same,growth inhibition,[5]; [17],98% (active)
same,growth inhibition,[5]; at 50.0 µM,82.2% (active)
same,growth inhibition,[5]; at 100.0 µM,96% (active)
same,growth inhibition,[6]; at 1.2 µM,9%
same,growth inhibition,[6]; at 3.7 µM,1%
same,growth inhibition,[6]; [16],57%
same,growth inhibition,[6]; at 11.0 µM,16%
same,growth inhibition,[6]; at 33.0 µM,77% (active)
same,growth inhibition,[6]; [17],97% (active)
same,growth inhibition,[6]; at 50.0 µM,77.8% (active)
same,growth inhibition,[6]; at 100.0 µM,99% (active)
same,growth inhibition,[7]; at 1.2 µM,-10%
same,growth inhibition,[7]; at 3.7 µM,0%
same,growth inhibition,[7]; at 11.0 µM,34%
same,growth inhibition,[7]; at 33.0 µM,77% (active)
same,growth inhibition,[7]; at 100.0 µM,98% (active)
same,growth inhibition,[8]; [16],-10%
same,growth inhibition,[8]; [17],99% (active)
same,growth inhibition,[8]; at 50.0 µM,82.8% (active)
same,growth inhibition,[9]; at 1.2 µM,12%
same,growth inhibition,[9]; at 3.7 µM,-6%
same,growth inhibition,[9]; at 11.0 µM,15%
same,growth inhibition,[9]; at 33.0 µM,31%
same,growth inhibition,[9]; at 100.0 µM,98% (active)
same,growth inhibition,[10]; [16],57%
same,growth inhibition,[10]; [17],95% (active)
same,growth inhibition,[10]; at 50.0 µM,87.7% (active)
same,growth inhibition,[11]; at 1.2 µM,11%
same,growth inhibition,[11]; at 3.7 µM,27%
same,growth inhibition,[11]; [16],34%
same,growth inhibition,[11]; at 11.0 µM,65%
same,growth inhibition,[11]; at 33.0 µM,90% (active)
same,growth inhibition,[11]; [17],98% (active)
same,growth inhibition,[11]; at 50.0 µM,93.1% (active)
same,growth inhibition,[11]; at 100.0 µM,99% (active)
same,growth inhibition,[12]; at 1.2 µM,9%
same,growth inhibition,[12]; at 3.7 µM,5%
same,growth inhibition,[12]; at 11.0 µM,3%
same,growth inhibition,[12]; at 33.0 µM,38%
same,growth inhibition,[12]; at 100.0 µM,99% (active)
same,growth inhibition,[13]; at 1.2 µM,-2%
same,growth inhibition,[13]; at 3.7 µM,6%
same,growth inhibition,[13]; at 11.0 µM,15%
same,growth inhibition,[13]; at 33.0 µM,55%
same,growth inhibition,[13]; at 100.0 µM,99% (active)
same,growth inhibition,[14]; [16],58%
same,growth inhibition,[14]; [17],99% (active)
same,growth inhibition,[14]; at 50.0 µM,70.8% (active)
same,growth inhibition,[15]; at 1.2 µM,-4%
same,growth inhibition,[15]; at 3.7 µM,11%
same,growth inhibition,[15]; at 11.0 µM,12%
same,growth inhibition,[15]; at 33.0 µM,67%
same,growth inhibition,[15]; at 100.0 µM,98% (active)
COc1cc(/C=N/Nc2nnc3c4ccccc4c4ncccc4c3n2)cc(OC)c1OC,growth inhibition,[1]; at 1.2 µM,40%
same,growth inhibition,[1]; at 3.7 µM,51%
same,growth inhibition,[1]; at 11.0 µM,81% (active)
same,growth inhibition,[1]; at 33.0 µM,74% (active)
same,growth inhibition,[1]; at 100.0 µM,89% (active)
same,growth inhibition,[2]; at 1.2 µM,-22%
same,growth inhibition,[2]; at 3.7 µM,-1%
same,growth inhibition,[2]; at 11.0 µM,-1%
same,growth inhibition,[2]; at 33.0 µM,4%
same,growth inhibition,[2]; at 100.0 µM,9%
same,growth inhibition,[3]; at 1.2 µM,20%
same,growth inhibition,[3]; at 3.7 µM,36%
same,growth inhibition,[3]; at 11.0 µM,58%
same,growth inhibition,[3]; at 33.0 µM,80% (active)
same,growth inhibition,[3]; at 100.0 µM,84% (active)
same,growth inhibition,[4]; at 1.2 µM,0%
same,growth inhibition,[4]; at 3.7 µM,1%
same,growth inhibition,[4]; at 11.0 µM,3%
same,growth inhibition,[4]; at 33.0 µM,5%
same,growth inhibition,[4]; at 100.0 µM,6%
same,growth inhibition,[5]; at 1.2 µM,18%
same,growth inhibition,[5]; at 3.7 µM,36%
same,growth inhibition,[5]; [16],4%
same,growth inhibition,[5]; at 11.0 µM,66%
same,growth inhibition,[5]; at 33.0 µM,81% (active)
same,growth inhibition,[5]; [17],62%
same,growth inhibition,[5]; at 50.0 µM,93% (active)
same,growth inhibition,[5]; at 100.0 µM,86% (active)
same,growth inhibition,[6]; at 1.2 µM,15%
same,growth inhibition,[6]; at 3.7 µM,1%
same,growth inhibition,[6]; [16],-2%
same,growth inhibition,[6]; at 11.0 µM,3%
same,growth inhibition,[6]; at 33.0 µM,9%
same,growth inhibition,[6]; [17],-5%
same,growth inhibition,[6]; at 50.0 µM,22.1%
same,growth inhibition,[6]; at 100.0 µM,11%
same,growth inhibition,[7]; at 1.2 µM,-1%
same,growth inhibition,[7]; at 3.7 µM,2%
same,growth inhibition,[7]; at 11.0 µM,5%
same,growth inhibition,[7]; at 33.0 µM,8%
same,growth inhibition,[7]; at 100.0 µM,14%
same,growth inhibition,[8]; [16],-5%
same,growth inhibition,[8]; [17],-2%
same,growth inhibition,[8]; at 50.0 µM,34%
same,growth inhibition,[9]; at 1.2 µM,-8%
same,growth inhibition,[9]; at 3.7 µM,-2%
same,growth inhibition,[9]; at 11.0 µM,-2%
same,growth inhibition,[9]; at 33.0 µM,-3%
same,growth inhibition,[9]; at 100.0 µM,1%
same,growth inhibition,[10]; [16],-7%
same,growth inhibition,[10]; [17],-6%
same,growth inhibition,[10]; at 50.0 µM,47.8%
same,growth inhibition,[11]; at 1.2 µM,-1%
same,growth inhibition,[11]; at 3.7 µM,-1%
same,growth inhibition,[11]; [16],1%
same,growth inhibition,[11]; at 11.0 µM,-4%
same,growth inhibition,[11]; at 33.0 µM,-11%
same,growth inhibition,[11]; [17],-16%
same,growth inhibition,[11]; at 50.0 µM,6.55%
same,growth inhibition,[11]; at 100.0 µM,-8%
same,growth inhibition,[12]; at 1.2 µM,-5%
same,growth inhibition,[12]; at 3.7 µM,-1%
same,growth inhibition,[12]; at 11.0 µM,-2%
same,growth inhibition,[12]; at 33.0 µM,-3%
same,growth inhibition,[12]; at 100.0 µM,-4%
same,growth inhibition,[13]; at 1.2 µM,-1%
same,growth inhibition,[13]; at 3.7 µM,0%
same,growth inhibition,[13]; at 11.0 µM,-2%
same,growth inhibition,[13]; at 33.0 µM,3%
same,growth inhibition,[13]; at 100.0 µM,6%
same,growth inhibition,[14]; [16],-25%
same,growth inhibition,[14]; [17],-8%
same,growth inhibition,[14]; at 50.0 µM,55.6%
same,growth inhibition,[15]; at 1.2 µM,11%
same,growth inhibition,[15]; at 3.7 µM,8%
same,growth inhibition,[15]; at 11.0 µM,21%
same,growth inhibition,[15]; at 33.0 µM,29%
same,growth inhibition,[15]; at 100.0 µM,30%
